Experimental data reported in PubChem BioAssay AID743279 (National Center for Advancing Translational Sciences (NCATS), 2014).
Hit rate of the full screen: of about 360,000 compounds, about 17,000 (4.7%) were called active. Not shown: some 5% with an inconclusive outcome. This is one part of a sample in which actives are shown more often than they occur. Rule as the data show it: active = activity change below about -50%; inconclusive = mostly about -30% to -49%; inactive = weaker than that.

Assay: qHTS for Inhibitors of Inflammasome Signaling: IL-1-beta AlphaLISA Primary Screen
Details: THP-1 LPS/ATP IL-1B secretion, 16 h; at 57.5 µM, hits give low values
How it was run: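 Secreted IL-1B measured by AlphaLISA bead assay after 16 h compound exposure of THP-1 cells; compounds (final up to 57.5 uM) added 1 h before LPS (250 ng/mL) and ATP (1.25 mM) stimulation; lower signal means less secretion.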
% is scaled to controls: 0 for no effect and ±100 for the full control effect.

Structure (SMILES) | activity change
O=[N+]([O-])c1ccc(CN2CC(N3CCC(c4ccccc4)CC3)CS2(=O)=O)cc1 (stereo unspecified) | -10.2% (inactive)
COc1cccc(-c2noc(C3CCCN(C(=O)c4ccc(F)cc4)C3)n2)c1 (stereo unspecified) | -17.2% (inactive)
Cc1cc(C(=O)N2CCCC2(C)C(=O)O)c(C)o1 (stereo unspecified) | -11.9% (inactive)
CC(CC(=O)N1CCN(S(=O)(=O)c2ccccc2)CC1)n1cncn1 (stereo unspecified) | -19.9% (inactive)
CC(=O)N/C(=C\c1ccc(F)cc1)C(=O)NC(Cc1ccccc1)C(=O)O (stereo unspecified) | 41.6% (inactive)
CCc1cc2c(N3CCN(c4nnc(CC)s4)CC3)ncnc2s1 | -71.6% (active)
Cc1nn(CCOc2ccccc2)c(=O)n1-c1ccccc1F | -5.73% (inactive)
COC(=O)c1ccccc1NS(=O)(=O)c1ccc2[nH]c(=O)[nH]c2c1 | -16.3% (inactive)
CC(=NC1CCN(Cc2ccccc2)CC1)c1c(O)[nH]c(=O)[nH]c1=O | 4.26% (inactive)
O=C(CCN1CCCCC1)Nc1ccc(F)c(F)c1 | -0.386% (inactive)
NC(=O)C1CCN(C(=O)COc2cccc3cccnc23)CC1 | 0.882% (inactive)
O=C(CSc1cccc[n+]1[O-])c1ccc(-c2ccccc2)cc1 | 31.4% (inactive)
CCOC(=O)CNC(=O)N1c2ccccc2Sc2ccccc21 | -21% (inactive)
C=CCN(CC=C)C(=O)COC(=O)c1n[nH]c2ccccc12 | 18.7% (inactive)
CC(=O)Nc1cccc(-c2cc(NC(C)=O)c3ncc(-c4ccccc4)n3c2)c1 | 12.6% (inactive)
CC(C)(C)N1CC(c2nc3ccccc3n2Cc2ccc(F)cc2)CC1=O (stereo unspecified) | -16.1% (inactive)
Cc1ccc(NC(=O)CN(C)Cc2ccc(F)cc2)c([N+](=O)[O-])c1 | -62.3% (active)
CC(=O)C1=C(O)C(=O)N(c2ccc(S(N)(=O)=O)cc2)C1c1ccccc1F (stereo unspecified) | 7.68% (inactive)
CC(C)CN(C(=O)Cn1c(=O)cnc2ccccc21)C1CCS(=O)(=O)C1 (stereo unspecified) | 5.99% (inactive)
CC1(C(=O)NCc2ccco2)Cc2c(-c3ccc4c(c3)OCO4)ccnc2O1 (stereo unspecified) | 7.16% (inactive)
CC[C@]1(c2ccccc2OC)C(=O)N(C(=O)OC)N1C(=O)OC | -76.7% (active)
COc1ccccc1CNC(=O)C1CCN(S(=O)(=O)c2ccc3c(c2)CC(C)N3C(=O)C2CC2)CC1 (stereo unspecified) | -26% (inactive)
CC1(C(=O)NCc2ccc3c(c2)OCO3)CCN1C(=O)Cc1cccc2ccccc12 (stereo unspecified) | -20.8% (inactive)

Structure (SMILES) | activity change
O=P(O)(CP(=O)(c1ccccc1)c1ccccc1)c1ccccc1O | -5.18% (inactive)
COc1ccccc1/C=C1\SC(=O)N(CCC(=O)N(C)C2CCS(=O)(=O)C2)C1=O (stereo unspecified) | -15.1% (inactive)
O=C(Nc1ccc(N2CCOCC2)cc1)c1cccc2c(-c3ccc(F)c(F)c3)coc12 | -5% (inactive)
CCCNC(=O)C1(C)CCN(Cc2csc(-c3ccc(Cl)cc3)n2)C1 (stereo unspecified) | -26.3% (inactive)
CN(C)c1ccc(/C=N/NC(=O)c2ccc(Cn3cc(Br)cn3)o2)cc1 | -53% (active)
CCC1Nc2ncnc(N3CCN(c4ccccc4)CC3)c2N(Cc2ccc(Cl)cc2)C1=O (stereo unspecified) | -19.1% (inactive)
CC1(C(=O)NS(=O)(=O)c2ccccc2)CCN1C(=O)c1ccccc1 (stereo unspecified) | 21% (inactive)
Cc1ccc(S(=O)(=O)N(CC(=O)NN=C2CCN(C)CC2)c2ccc(F)cc2)cc1 | 31% (inactive)
O=C(NCCN1CCOCC1)Nc1cccc(Cl)c1 | 2.78% (inactive)
Cc1cccc(C(=O)Nc2ccc(CC(=O)O)cc2)c1 | 0% (inactive)
CCN(CC)C(=O)C(C)N1c2cccc3cccc(c23)S1(=O)=O (stereo unspecified) | 13.2% (inactive)
O=C(CSc1nc(C2CC2)nc2ccccc12)Nc1cccc(O)c1 | 2.55% (inactive)
O=C1C=CC(=O)N1c1ccc(N2CCCCC2)cc1 | -102% (active)
COc1ccc(C(=O)N2CCCCC2c2cc(C(=O)Nc3ccccc3)no2)cc1 (stereo unspecified) | -3.11% (inactive)
O=C(c1cn2ccccc2n1)N1CCc2c([nH]c3ccccc23)C1c1ccccn1 (stereo unspecified) | -15.2% (inactive)
Cc1ccc(Nc2c(O)nc[nH]c2=O)cc1C | 13.4% (inactive)
Cc1[nH]c2ccccc2c1C(=O)COC(=O)c1c(-c2ccccc2)noc1C | -59.9% (active)
O=S(=O)(Cc1cc(Cl)nc(-c2cccnc2)n1)c1ccccc1 | -98.6% (active)
Cc1ccc2c(c1)C1CN(C)CCC1N2C(=S)Nc1ccc(OC(F)F)cc1 (stereo unspecified) | -62.4% (active)
COc1cc(/C=C2/C(=O)NN(c3cccc(Cl)c3)C2=O)cc(Br)c1O | -15.3% (inactive)
CN1CCN(S(=O)(=O)c2cccc(C(=O)Nc3cccc(S(N)(=O)=O)c3)c2)CC1 | 6.7% (inactive)
COc1ccc2c(c1OC)C(=O)OC2Nc1nc(-c2ccccc2)cs1 (stereo unspecified) | -117% (active)
O=C(N/N=C\c1ccc(Br)cc1)c1ccc(Cn2cccn2)o1 | -3.71% (inactive)

Structure (SMILES) | activity change
O=C(c1c(F)cccc1Cl)N1CCN(c2ccccn2)CC1 | -9.43% (inactive)
COc1cc2c(cc1OC)C(/C=C/c1ccco1)=NCC2 | -75.5% (active)
CC(=O)N1C[C@@H](CO)[C@@H](N(C)C(=O)c2ccco2)C[C@H]1c1ccccc1 | 11.5% (inactive)
CCCCNCCS(=O)(=O)NCc1ccccc1 | 24.2% (inactive)
c1ccc2c(c1)nnn2-c1ccncc1 | -56.6% (active)
Cc1ccc(C(=O)CN2C(=O)NC3(CCc4ccccc43)C2=O)c(C)c1 (stereo unspecified) | -6.4% (inactive)
COc1ccc(-c2csc(C(O)c3cccc(Cl)c3)n2)cn1 (stereo unspecified) | -7.83% (inactive)
COc1ccc(-c2c(C#N)cnc(C)c2C)c(O)c1OC | -20.7% (inactive)
COCCCN1C(=O)C(CC(=O)NCc2cccs2)CC(C(=O)N2CCOCC2)=C1C (stereo unspecified) | -1.75% (inactive)
O=C(CCNC(=O)c1ccccc1Cl)NCc1ccco1 | 2.08% (inactive)
CCOc1ccc(N(C(=O)c2snc(C(N)=O)c2N)C(C(=O)NCC2CCCO2)c2c[nH]c3ccccc23)cc1 (stereo unspecified) | -52.3% (active)
CC(=O)NCc1ccc(-c2csc(NC(=O)CCCc3nc4ccccc4c(=O)[nH]3)n2)cc1 | -3.36% (inactive)
C#CCN(C[C@H]1[C@H](OC(=O)NC2CCCC2)[C@H](OC(=O)NC2CCCC2)C[C@H]2C(=O)N(c3ccccc3)C(=O)[C@@H]12)S(=O)(=O)c1ccc(C)cc1 | -9.89% (inactive)
COc1ccc(-c2oc3ncn(Cc4ccco4)c(=N)c3c2-c2ccc(OC)cc2)cc1 | -65.2% (active)
c1ccc2c(c1)CSc1sccc1C2=C1CCNCC1 | -57.8% (active)
CCC(=O)OCc1c(C(F)(F)F)nn(C)c1Oc1cccc(C(F)(F)F)c1 | 2.89% (inactive)
Brc1ccc2nc(-c3ccccc3)c(Cc3ccccc3)n2c1 | 28.2% (inactive)
COc1cccc(-c2cnc3c(NC(C)=O)cc(-c4cc(F)ccc4OC)cn23)c1 | -11.1% (inactive)
Nc1ccc(C(=O)N2CCN(S(=O)(=O)c3ccc(Cl)cc3)CC2)cc1[N+](=O)[O-] | -21.1% (inactive)
CCN(CC)C(=O)C1=C(C)N(Cc2ccc(F)cc2)C(=O)C(CC(=O)NC2CCCC2)C1 (stereo unspecified) | 3.15% (inactive)
CC(C)Cc1ccc(-c2cc3nc(NCc4cccc(Cl)c4)ccn3n2)cc1 | 16.6% (inactive)
CC(C)Oc1cc(F)ccc1-c1cc(C(=O)Nc2cccc(Cl)c2)[nH]n1 | 19.8% (inactive)
COc1ccc(OC)c(/C=C/C(=O)OCC(=O)Nc2ccc3c(c2)OCCO3)c1 | 37.8% (inactive)

Structure (SMILES) | activity change
COc1cc(C=NC2CCCCC2)ccc1O | 9.61% (inactive)
Cc1cc(Nc2ccc(Br)cc2)nc2ccccc12 | -5.96% (inactive)
Cc1cccc(NC(=S)N2CCC(C(=O)c3ccc(F)cc3)CC2)c1 | -26.4% (inactive)
NS(=O)(=O)c1ccc(NC(=S)Nc2ccc(Br)c(Cl)c2)cc1 | -89% (active)
Cc1c(NC(=O)c2cc(-c3ccc(Br)cc3)on2)c(=O)n(-c2ccccc2)n1C | -16.8% (inactive)
Cc1ccc(C(NC(=O)C2CCN(CCOc3ccc(Cl)cc3Cl)CC2)c2ccccn2)cc1 (stereo unspecified) | -68.4% (active)
CCN(CC)c1ccc(C(=O)Nn2c(C)nc3ccccc3c2=O)cc1 | 18.5% (inactive)
CC(C)(C)OC(=O)CNC(=O)c1[nH]cnc1C(=O)N[C@@H](CCCCN)C(=O)OC(C)(C)C | -12.6% (inactive)
O=C(Nc1ccccc1C(=O)N1CCOCC1)c1ccc(Cl)cc1 | 12.7% (inactive)
CC1CCCCC12NC(=O)N(CC(=O)OCC(=O)NCc1ccc(F)cc1)C2=O (stereo unspecified) | 28% (inactive)
COCCNc1nc(NCc2ccc(NC(C)=O)cc2)c2sccc2n1 | 29.5% (inactive)
CC(C)OC(=O)c1ccc(NCc2cc(O)ccc2O)cc1Cl | 0% (inactive)
C[C@@H]1CN([C@@H](C)CO)C(=O)c2cccc(NS(=O)(=O)c3ccc(F)cc3)c2O[C@H]1CN(C)C(=O)NC1CCCCC1 | 2.27% (inactive)
O=C(NCc1cccc(C(F)(F)F)c1)c1ccc2sc(COCCO)nc2c1 | 28.9% (inactive)
C[C@]12CC[C@H](O)CC1=CCC1C2CC[C@@]2(C)C1CC[C@@H]2NC(=O)CCC(=O)O (stereo partly specified) | 14.7% (inactive)
CC1=C(C(=O)N2CCOCC2)CC(CC(=O)NCCCN(C)C)C(=O)N1Cc1ccc(C(C)(C)C)cc1 (stereo unspecified) | -21.9% (inactive)
O=C(CSc1cccc[n+]1[O-])c1ccc(Cl)cc1 | -5.03% (inactive)
CCNC(=S)NNC(=O)C1CCN(Cc2ccccc2)CC1 | -12.8% (inactive)
Cc1ccc([C@H]2N[C@]3(CCCN(Cc4ccccc4)C3=O)[C@H]3C(=O)N(Cc4ccccc4)C(=O)[C@@H]23)cc1 | 19.2% (inactive)
COc1cc(C#Cc2ccc3cc(CCCO)oc(=O)c3c2)cc(OC)c1 | 0% (inactive)
CCOC(=O)N1CCN(C(=O)C[C@@H]2C[C@@]3(C(=O)OC)CC(C)(C)CC=C3N(Cc3ccco3)C2=O)CC1 | 5.52% (inactive)
Cc1ccc(-c2nc3ccc(Br)cn3c2Cc2ccccc2C(F)(F)F)cc1 | 16.5% (inactive)
